# Assay results published in ChEMBL document CHEMBL4513216, “Probing the Open Global Health Chemical Diversity Library for Multistage-Active Starting Points for Next-Generation Antimalarials” (ACS Infect Dis, 2020).
# In all, about 69,000 compounds went through this assay and about 8,600 (12%) showed an effect of 50% or more. The entries come from a sample that favours strong results as a whole.
# Tested on: Plasmodium berghei
# Experiment: Screen against P. berghei liver stage (PbLuc), transformed with Luciferase, at 10uM
# Format: functional, HepG2
# Details: tested at 10 uM
row,SMILES,INHIBITION
1,Cc1cc(C)c(CNC(=O)N(C)Cc2cccc(C#N)c2)c(=O)[nH]1,-3.7%
2,COCC(=O)N1CCc2ccc(=O)n(CC3CC3)c2CC1,-13.2%
3,CC(C)[C@H](NS(C)(=O)=O)C(=O)NCc1cc(-c2ccco2)n[nH]1,23.4%
4,Cc1cc(C)c(CNc2nc3ccccc3cc2CO)c(=O)[nH]1,55.8%
5,Cc1csc(C(Cc2ccsc2)NC(=O)CN(C)Cc2ccccn2)n1 (configuration not stated),28.3%
6,COCCOCC(=O)Nc1ccc(F)cc1C,55.4%
7,CC(=O)N[C@@H]1CN(S(=O)(=O)c2ccc(Cl)cc2)C[C@H]1O,-0.232%
8,Cc1nc(CCNC(Cc2ccncc2)C(F)(F)F)cs1 (configuration not stated),59.3%
9,CN(Cc1nccn1C)C1CCCN(Cc2noc(C3CC3)n2)C1 (configuration not stated),-25.8%
10,CNC(=O)CC1COCCN1C(=O)C1(c2ccc(Cl)cc2)CCC1 (configuration not stated),52.1%
11,CC(C)CCC(=O)NC(C)c1nnc2n1CCCCC2 (configuration not stated),53.8%
12,Cc1cc(CNC(=O)NCCC(=O)N2CCCc3ccccc32)no1,17.1%
13,CCc1nc(CCn2cc(-c3nccn3C)nn2)no1,23%
14,CCOc1cc(CNC(=O)NCc2nc(C)c(C)s2)ccn1,30.1%
15,CS(=O)(=O)NC[C@H]1OC[C@H]2CN(CCc3ccccc3)CC[C@H]21,2.7%
16,Cc1sc2ccccc2c1S(=O)(=O)NCCNC(=O)C(C)C,-35%
17,Cc1c(CNC2CCN(c3ccccc3OC(F)F)C2)cnn1C (configuration not stated),5.64%
18,CCc1nnc(CNC2CCc3nc(C(C)C)nn3C2)o1 (configuration not stated),-19.4%
19,CC(NC(=O)N(C)C1CC1)c1ccc(Oc2cccnc2)c(F)c1 (configuration not stated),37.4%
20,Cc1cccc(C)c1-n1nnnc1C1(NCc2ccco2)CCCC1,45.4%
21,O=C(NCCN1CCCCC1CO)c1cc(-c2ccccc2)on1 (configuration not stated),-7.81%
22,Cc1ccc(C(=O)N2CCc3ccc(=O)n(CCN(C)C)c3CC2)o1,-17.2%
23,N#Cc1ccc(CNC(=O)NC2CCN(CC(F)(F)F)C2)cc1 (configuration not stated),52%
24,O=C(NCC1CCOC1)Nc1ccc(Oc2cccc(F)c2)nc1 (configuration not stated),-8.15%
25,CC(C)N(C)CC(=O)NCC(Cc1ccc(F)cc1)C(N)=O (configuration not stated),-16%
26,CN1CCN(c2cc(CNC(=O)c3cccnc3O)ccn2)CC1,18.36%

row,SMILES,INHIBITION
1,CC(C)NC(=O)[C@@]12CCO[C@@H]1CCN(Cc1ccco1)C2,60.3%
2,CCCc1noc(C2CCN(C(=O)CCn3nc(C)cc3C)CC2)n1,36.6%
3,CC(O)c1cn(Cc2ccc(Cl)cc2)nn1 (configuration not stated),24.7%
4,CCOCc1ncn2c1CN(C(=O)Nc1ccc(CC)cc1)CC2,-9.26%
5,Cc1nc(N2CCN(C(=O)C3CCCC3)CC2)c2c(n1)c(C)nn2C,35.8%
6,O=C(N1CCOCC1)N1CCCC(c2ncncc2-c2ccncc2)C1 (configuration not stated),5.11%
7,COc1cccc(S(=O)(=O)CCN2CCN(CC(F)F)CC2)c1,28.2%
8,CCc1cnccc1C(=O)NC1CCN(C(=O)OC)CC1,-7.16%
9,CCOC(=O)[C@]12CCCN(Cc3ccco3)C[C@H]1CN(CCN(C)C)C2,-0.182%
10,Cc1nc(C)n(CC2CCCCN2CCOc2cccc(C#N)c2)n1 (configuration not stated),21.5%
11,Cc1ccc(C(NC(=O)CN2CCc3c(ncn3C)C2)C2CC2)cc1 (configuration not stated),6.99%
12,C=C(C)CN1CCN(Cc2nccn2C)C(C)C1 (configuration not stated),42.45%
13,CCCc1nnc(NCCc2noc(C3CCC3)n2)o1,12.7%
14,CCCN1CCC(c2nc3ccc(-c4cccc(F)c4)cn3n2)CC1,47.5%
15,Cc1ccccc1N1CCCN(c2ccncn2)CC1,80.7%
16,COc1ncc(CN(CCCN2CCOCC2)Cc2ccc(C)o2)cn1,30.4%
17,O=C(CN1CCOC(CNc2cccnn2)C1)N1CCCCC1 (configuration not stated),-55.4%
18,Cc1cc(C)n(CCN(C)Cc2c[nH]nc2-c2ccc3c(c2)OCO3)n1,26.7%
19,COc1ccccc1N1CCN(C(=O)c2ccnc(N(C)C)c2)CC1,77.15%
20,CCC1CN(C(=O)c2ncccc2O)CCC(=O)N1Cc1ccccc1 (configuration not stated),7.43%
21,O=C(c1cscn1)N1CCC2(CN(Cc3ccoc3)C2)C1,34.4%
22,CCc1cc(NC2CCC(O)CC2)n2nc(C)c(C)c2n1 (configuration not stated),25.1%
23,CN(Cc1cccc(F)c1)C(=O)CN1CCCC(Cn2cncn2)C1 (configuration not stated),75.2%
24,O=C(O)c1cncc(Cc2ccc(F)cc2)c1,-3.02%
25,CC(=O)N[C@@H]1CN(c2nc(CO)cs2)C[C@H]1c1ccc(C)o1,65.6%
26,COCCC1CCCCN1C(=O)c1coc(COc2ccccc2F)n1 (configuration not stated),29.735%
